{
  "source": "PubChem BioAssay (NCATS)",
  "note": "The source made the active and inactive calls. Calls come from the whole dose curve; as a rule, active = well fitted curve in the direction sought with a large enough effect; inconclusive = small, poorly fitted or top-dose-only effect, or another doubt; inactive = no such curve, though single readings can be large or run the other way.",
  "data": [
    {"biological_target": "Galactokinase (Homo sapiens) (UniProt P51570)", "sequence (P51570 whole entry, looked up)": "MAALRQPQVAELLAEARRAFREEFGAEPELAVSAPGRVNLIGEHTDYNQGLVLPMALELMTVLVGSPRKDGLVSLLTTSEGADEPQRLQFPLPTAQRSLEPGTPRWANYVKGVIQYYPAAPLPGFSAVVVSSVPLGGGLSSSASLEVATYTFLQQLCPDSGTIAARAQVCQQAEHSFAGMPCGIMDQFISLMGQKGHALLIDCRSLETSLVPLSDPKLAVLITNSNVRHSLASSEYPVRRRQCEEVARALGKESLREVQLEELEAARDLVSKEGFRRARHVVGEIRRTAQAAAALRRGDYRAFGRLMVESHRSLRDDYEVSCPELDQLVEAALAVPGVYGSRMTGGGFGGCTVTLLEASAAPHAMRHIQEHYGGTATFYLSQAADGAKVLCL", "assay": "qHTS Validation Assay for Inhibitors of Human Galactokinase (GALK) (AID 493189)", "settings": "purified human GALK enzyme activity, qHTS 7-point titration; series mostly up to 57.5 µM", "source_text": "NIH Molecular Libraries Probe Production Centers Network [MLPCN]\nNIH Chemical Genomics Center [NCGC]\nAssay Submitter (PI): Kent Lai (University of Utah School of Medicine, 50 N Mario Capecchi Drive, Salt Lake City, UT 84132)\nInherited deficiency of galactose-1-phosphate uridyltransferase (GALT) can result in a potentially lethal disorder called Classic Galactosemia (OMIM 230400). Several lines of evidence indicate that an elevated level of galactose-1-phosphate (gal-1-p), the product of galactokinase (GALK), is a major, if not sole, pathogenic mechanism in patients with classic galactosemia. Therefore, finding inhibitors of GALK is a potential novel therapy for this inherent metabolic disease and is the long term goal of this project.\nGALK (provided by the assay submitter) was assayed using ATP and D-(+)-Galactose (Sigma-Aldrich cat# G0750) as substrates. Promega Kinase-Glo Plus (cat# V3774) technology was used to detect the residual ATP following kinetic reaction. Briefly, the Kinase-Glo Plus contains Ultra-Glo [2] luciferase and D-luciferin which generates a bioluminescence signal from the remaining ATP.\nNCGC Assay Protocol Summary:\nThree uL/well of ATP-buffer solution (35 uM ATP, 20mM HEPES pH8.0, 5 mM MgCl2, 60 mM NaCl, 1 mM DTT, 0.01% BSA final concentration) was dispensed into 1536-well, assay plates (Greiner, solid white medium-binding plates) with Aurora Discovery BioRAPTR Flying Reagent Dispenser (FRD; Beckton-Dickenson). Compound solution (23 nL) was transferred to the assay plate using the Kalypsys 1536-pin tool. One uL/well GALK-galactose solution (5 nM GALK, 100 uM galactose, 20 mM HEPES pH8.0, 5 mM MgCl2, 60 mM NaCl, 1 mM DTT, 0.01% BSA final concentration) was then added using the FRD yielding a total kinase reaction volume of 4 uL/ well. After 1 hour of room temperature incubation, 4 uL Kinase-Glo Plus reagent was added for a final assay volume of 8 uL/ well. Luminescence was detected with the ViewLux plate reader (Perkin Elmer, Waltham, MA) after 10 min incubation using a 1 sec exposure time and 2x binning.", "values": [
      {"smiles": "Nc1nc(N)c2nc(CNc3ccc(C(=O)NC(CCC(=O)O)C(=O)O)cc3)cnc2n1", "note": "(configuration not stated)", "outcome": "inactive"},
      {"smiles": "Cc1ccc(S(=O)(=O)N[C@@H](Cc2ccccc2)C(=O)CCl)cc1", "outcome": "inactive"},
      {"smiles": "CCN1CCCC1CNC(=O)c1cc(S(N)(=O)=O)ccc1OC", "note": "(configuration not stated)", "outcome": "inactive"},
      {"smiles": "O=C(O)C1CCCN(CCC=C(c2ccccc2)c2ccccc2)C1", "note": "(configuration not stated)", "outcome": "inactive"},
      {"smiles": "CC(C)(C)NC(=O)[C@H]1CC[C@H]2[C@@H]3CC[C@H]4NC(=O)C=C[C@]4(C)[C@H]3CC[C@]12C", "outcome": "inactive"},
      {"smiles": "NC(=O)c1cccc(N)c1", "outcome": "inactive"},
      {"smiles": "CC(C)NCC(O)c1ccc(NS(C)(=O)=O)cc1", "note": "(configuration not stated)", "outcome": "inactive"},
      {"smiles": "OCc1ccc(-c2nn(Cc3ccccc3)c3ccccc23)o1", "outcome": "inactive"},
      {"smiles": "CCCCS(=N)(=O)CCC(N)C(=O)O", "note": "(configuration not stated)", "outcome": "inactive"},
      {"smiles": "CC1=C(C(=O)O)N2C(=O)[C@@H](NC(=O)C(N)c3ccccc3)[C@H]2SC1", "note": "(some centres not stated)", "outcome": "inactive"},
      {"smiles": "COc1cc2ncnc(Nc3cccc(Cl)c3)c2cc1OC", "outcome": "inactive"},
      {"smiles": "CC(=O)[C@H]1CC[C@H]2[C@@H]3CCC4=CC(=O)CC[C@]4(C)[C@H]3CC[C@]12C", "outcome": "inactive"}
    ]}
  ]
}
